# Bioassay records from PubChem.
# SNCA expr inhib: reduces expression of the alpha-synuclein gene; HEK-293 SNCA-luciferase knock-in, luminescence, 24 h; Potency, µM (top dose mostly 57.2 µM), for the others: at the top dose activity change, negative = inhibition, actives largely listed as inhibitors; 140,000 tested, 0.17% active; AID 1671194;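 note: potency is the fitted concentration of half-maximal effect; plate controls were DMSO cells for no effect and cell-free wells for full effect; nearly all actives have a fitted effect of over 45% in size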
# GPT2 inhibitor: GPT2 alanine aminotransferase inhibition; 100,000 tested, 0.25% active; Potency, µM (highest dose often 57.7 µM), inactives show top-dose activity change, negative = inhibition, actives largely listed as inhibitors; Recombinant GPT2, coupled pyruvate oxidase/HRP Amplex Red fluorescence; AID 1671188; Q8TD30; note: potency is the fitted concentration of half-maximal effect; nearly all actives have a fitted effect of over 60% in size
# Target sequence (Q8TD30 whole entry, looked up): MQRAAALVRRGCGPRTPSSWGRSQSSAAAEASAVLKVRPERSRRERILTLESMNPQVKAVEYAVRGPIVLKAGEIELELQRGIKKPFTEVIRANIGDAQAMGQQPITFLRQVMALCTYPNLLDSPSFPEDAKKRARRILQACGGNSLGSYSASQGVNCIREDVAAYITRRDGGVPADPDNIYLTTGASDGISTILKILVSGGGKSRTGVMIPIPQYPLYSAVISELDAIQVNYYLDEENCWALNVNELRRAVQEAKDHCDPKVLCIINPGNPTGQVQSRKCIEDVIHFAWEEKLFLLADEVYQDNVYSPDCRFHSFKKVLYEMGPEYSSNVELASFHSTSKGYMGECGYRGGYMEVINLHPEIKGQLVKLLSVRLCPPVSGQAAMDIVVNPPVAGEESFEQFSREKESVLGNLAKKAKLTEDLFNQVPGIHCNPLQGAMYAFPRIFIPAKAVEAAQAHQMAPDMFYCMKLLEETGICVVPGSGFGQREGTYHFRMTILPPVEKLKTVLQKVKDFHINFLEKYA
#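 GPT2 10ng/uL, a-KG 250uM, L-Ala 2mM, HEPES pH7.5 + 0.0001% Tween; 30 min RT. Then Amplex mix (PO/HRP/ThPP), 30 min RT dark, fluorescence. AOA 50uM used as positive control.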
# IP6K1 inh: inhibitors of human IP6K1 | Q92551 | IP6K1 kinase, ADP-Glo luminescence, 2 h; hits give low values | activity change, % (series mostly up to about 58 µM) | 140,000 tested, 0.81% active | AID 1645851; in the data active = activity change below about -25%
#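 ADP-Glo luminescence measures ADP made by human IP6K1 during a 2 h RT reaction with ATP/IP6 (mix at 1.3 mM/130 uM); top library doses 57.5 and 19.1 uM final.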
# HEK293 viab: cell viability loss counter-screen; HEK-293-SNCA-luc viability, GF-AFC fluorescence, 24 h; Potency, µM (titrated, usually from 57.1 µM), without a hit: top-dose activity change, negative = cytotoxicity, hits mostly cytotoxic; 150,000 tested, 0.12% active;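 note: potency is the fitted concentration of half-maximal effect; 0% = DMSO-treated cells and -100% = medium-only wells without cells; nearly all actives have a fitted effect of over 30% in size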
#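 HEK-293-SNCA-luc cells (1500/well) plated 24 h, then exposed 24 h to a dilution series; GF-AFC added 30 min at 37C, fluorescence 405/540 nm; normalised to medium-only and DMSO wells, Hill fit.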
# IP6K1 inh cnf: human IP6K1 inhibition, confirmatory; shares compounds with IP6K1 inh; recombinant IP6K1 kinase, ADP-Glo luminescence, 2 h; Potency, µM (highest dose often 49 µM), without a hit: at the top dose activity change, negative = inhibition, usual class: inhibitors; 1,200 tested, 13% active; note: potency is the fitted concentration of half-maximal effect; nearly all actives have a fitted effect of over 65% in size
# Numbers without * were called inactive; i = inactive; ? = inconclusive; . = not tested or not shown; ! = not confirmed by another sample; [ ] = dose if it differs, or a comment. In the library only some 1.1% were active in any assay of this set; here they are far more common. Unless noted, calls come from the whole dose curve; as a rule, active = well fitted curve in the direction sought with a large enough effect; inconclusive = small, poorly fitted or top-dose-only effect, or another doubt; inactive = no such curve, though single readings can be large; an effect the other way counts as inactive or inconclusive. Unless noted, % is set by controls: 0 for no effect and ±100 for the full control effect.
SMILES,SNCA expr inhib,GPT2 inhibitor,IP6K1 inh,HEK293 viab,IP6K1 inh cnf
Cc1ccc(NC(=O)c2oc3c(c2C)-c2[nH]ncc2CC3)c(Cl)c1,136%,.,-45*,14%,-18%
COc1ccc(C(=O)Nc2noc3ccccc23)cc1,?,.,-58*,-3%,7.3µM*
Cc1ccc(C2Cn3nnc(C(=O)N4CCC(C(=O)NC5CCC(C)CC5)CC4)c3CO2)cc1 (stereo unspecified),5%,i,-30*,0%,-10%
Cn1nccc1Nc1nccc(-c2ccn([C@H](CO)c3ccc(Cl)c(F)c3)c(=O)c2)n1,.,1%,-36*,1%,8.2µM*
Cc1nc(CC2CCN(C(=O)c3cc4c(s3)CCC(C)C4)CC2)no1 (stereo unspecified),69%,5%,2,4%,.
O=C(c1ccc2cc[nH]c2c1)N1CCN(C(=O)c2nnn3c2COC(c2ccc(Cl)cc2)C3)CC1 (stereo unspecified),-8%,i,-28*,-25%,-9%
CCOC(=O)N1CCC2(CC1)N=C(CCC(C)C)NC2=O,?,-6%,11,3%,.
O=c1cc(-c2ccccc2)nc2cc(-c3ccc(F)cc3)[nH]n12,29%,.,-21,-2%,.
O=C(c1ccccc1Cl)N1CCn2c(nn(-c3ccc(C(F)(F)F)cc3)c2=O)C1,5%,i,9,-6%,.
Cc1ccc(NC(=O)/C(C#N)=C/c2cc(C)n(-c3ccc(Br)cc3)c2C)cc1C,?,.,-29*,?,-11%
CC1(CNc2ccccc2)COc2ccc(C(=O)NCc3cccnc3)cc2N1 (stereo unspecified),3%[87.6 µM],5%[88.5 µM],-12,-2%[87.6 µM],.
CCOc1ccc2oc(=O)cc(CN3CCN(c4ccccc4)CC3)c2c1,-15%,.,-17,0%,.
CN(Cc1noc(C2CCCC2)n1)c1cc(C2CC(O)C2)ncn1 (stereo unspecified),1%,5%[11.5 µM],-28*,-11%,-3%
O=C(NCC1CC1)c1ccc2nnc(Cc3ccco3)n2c1,16%[87.6 µM],i,-27*!,-10%[87.6 µM],?
COc1ccccc1C(=O)Nc1ccc(S(=O)(=O)Nc2nc(C)cc(C)n2)cc1,33%,.,-29*,-18%,?
COc1ccc(NC(=O)C2CCN(C(=O)c3ncn4c3COC(c3ccccc3)C4)CC2)cc1 (stereo unspecified),84%,i,-30*,1%,-13%
COCCn1c(=O)c(-c2cccs2)nc2cnc(Oc3cccc(Cl)c3)nc21,-12%,.,.,?,.
COc1ccccc1N1CCN(C(=O)C(OC)c2ccccc2)CC1=O (stereo unspecified),?,?,-26*,-1%,-16%
COc1ccccc1CC(=O)N1CC[C@@H](NC(=O)c2cnccn2)[C@H](O)C1,12%,-26%[11.5 µM],-31*,-1%,6%
Cc1ccc2nc(C(C)NC(=O)c3cnc(-c4ccccn4)[nH]c3=O)[nH]c2c1 (stereo unspecified),-16%,?,-36*,-12%,?
COc1ccccc1N1CCN(S(=O)(=O)CCNC(=O)C(c2ccccc2)c2ccccc2)CC1,-1%,.,16,-7%,.
O=C1OC2(c3ccccc31)c1cc(Br)c(O)c(Br)c1Oc1c2cc(Br)c(O)c1Br,-43%[25.6 µM],1%,-69*,-12%[23.9 µM],3.3µM*
COCC1(CNCc2cn(C)c3ccccc23)C[C@@H](O)[C@@H](O)C1 (stereo partly specified),-27%[87.6 µM],i,3,-11%[87.6 µM],.
CCCNc1cc(N2CCC(CCC(=O)NCc3ccccc3Cl)CC2)ncn1,2.8µM*,-9%,22,-7%,.
O=C(NCc1ccc2c(c1)CCN2C(=O)c1ccncc1)c1cccc(F)c1,-4%,.,9,6%,.
SMILES,SNCA expr inhib,GPT2 inhibitor,IP6K1 inh,HEK293 viab,IP6K1 inh cnf
O=Cc1cccc(-c2ccc(C(=O)O)cn2)c1,-13%[87.6 µM],i,-16,-6%[87.6 µM],.
Cc1ccc(S(=O)(=O)N2CCN(Cc3ccccc3Cl)CC2)cc1,22%,.,-56*,-6%,-8%
Cc1cc2c(cc1S(=O)(=O)NCc1ccc(F)cc1)n(C)c(=O)c(=O)n2C,5%,.,-26*,11%,-18%
COc1cccc(NC(=O)Nc2cccc(-c3ccc(N4CCOCC4)nn3)c2)c1,-55%,5%,-21,?,.
O=C(c1cccs1)c1cn(CCOc2ccccc2Cl)c2ccccc12,?,.,-10,-3%,.
COc1ccc(C(=O)N2CCC3(CC2)CC(CO)N(C(=O)c2ccccc2)C3)cn1 (stereo unspecified),19%,i,4,2%,.
Cc1ccc(C2Cn3nnc(C(=O)N4CCC(C(=O)NC5CC5)CC4)c3CO2)cc1 (stereo unspecified),105%,i,0,14%,.
COC(=O)CC1Oc2ccc(Cl)cc2-n2cc(-c3ccccc3)nc21 (stereo unspecified),1%,.,26,4%,.
Cc1ccc(-c2csc(=Nc3ccccc3)n2Cc2ccc3c(c2)OCO3)cc1C,99%,.,-16,-11%,.
CCOc1ccccc1C(=O)Nc1ccc(S(=O)(=O)Nc2ncccn2)cc1,15%,.,4,9%,.
COC(=O)c1nnn(-c2cccc(C)c2)c1C(=O)OC,17%,.,-6,13%,.
Cc1cccc(Cc2c(C)nc3nc(SCC(=O)NCc4ccc(F)cc4)nn3c2C)c1,-13%,.,-37*,-9%,?
COCC(=O)n1nc(-c2ccco2)nc1NCc1ccccc1Cl,162%,.,-3,2%,.
Cc1cccc(CNC(=O)C2CCN(c3nnc(-n4c(C)ccc4C)s3)CC2)c1,-21%,.,-9,-6%,.
Cc1c(C)n(Cc2ccc(-c3ccccc3C(=O)O)cc2)c2ccc(C(=O)N[C@@H](C)c3ccc([N+](=O)[O-])cc3)cc12,-12%,i,-27*,21%,?
Cc1cc(C)cc(N(CC(=O)Nc2ccc(C)cc2Cl)S(=O)(=O)c2c(C)[nH]c(=O)[nH]c2=O)c1,-35%,.,-27*,-5%,25%
O=c1nc(-c2ccccn2)sc2ccccc12,.,0%,-54*,-13%,-18%
Cn1c(=O)c(=O)n(C)c2cc(N3CCOCC3)c(NS(=O)(=O)c3ccc(Cl)cc3)cc21,-21%,.,-32*,1%,-4%
COc1ccc(C2=NS(=O)(=O)N(C)C(C(=O)NCc3ccccc3)=C2)cc1OC,38%,.,-26*,4%,-12%
NCC(=O)Nc1ccc(-n2nc(C(F)(F)F)cc2-c2ccc3c(ccc4ccccc43)c2)cc1,34%,i,-35*,?,?
Nc1cccc(-c2ccc(N3CCOCC3)nn2)c1,?,i,-30*,6%,?
Cc1ccc(CSc2ncc(Cl)c(C(=O)Oc3ccccc3F)n2)cc1,-5%,.,-24,9%,.
O=C(C1CCCN(C2CCN(c3ncnc4sccc34)CC2)C1)N1CCCC1 (stereo unspecified),?,-16%[11.5 µM],-28*,-3%,-13%
COc1cc(O)c2c(c1)C1=CC(O)C(O)CC1(C)OC2=O (stereo unspecified),.,i,-9,1%,.
O=Cc1ccc(-c2ccc(C(=O)O)cn2)cc1,9%[87.6 µM],4%[88.5 µM],-27*,2%[87.6 µM],6%
